Potency, max response and outcome data for 10 compounds are collected here from PubChem BioAssay (NCATS).

In assay [1] the test system is TAB165. Description: qHTS profiling for inhibitors of Plasmodium falciparum proliferation (AID 504749). Note: nearly all actives have a fitted effect of over 60% in size. Note: potency is the fitted concentration of half-maximal effect. To be noted: P. falciparum in erythrocytes, SYBR Green DNA, 72 h; series mostly up to 28.7 µM. In outline: (§1)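 Quantitative HTS: compounds pinned into medium, infected erythrocytes added (0.3% parasitemia, 2.5% hematocrit), 72 h culture at 37 C under 5% CO2. Saponin/Triton lysis with SYBR Green I, overnight RT, then fluorescence read.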

Assay [2] deals with W2. Described as above. To be noted: P. falciparum in erythrocytes, SYBR Green DNA, 72 h; series mostly up to 28.7 µM. The gist of the method: as §1
Assay [3] has as its system CRL-7250. Description: Cytotoxic Profiling of Annotated Libraries Using Quantitative High-Throughput Screening (AID 1296008). For max response: % is set by controls: 0 for no effect and ±100 for the full control effect. Note: nearly all actives have a fitted effect of over 60% in size. Note: potency is the fitted concentration of half-maximal effect. The note with it: Five cell lines viability, CellTiter-Glo ATP luminescence, 48-72 h; max response: active compounds read low. The gist of the method:
(§2)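 Compounds were pin-transferred onto cells and incubated 48 or 72 hr at 37 degree Celsius, 95% humidity. CellTiter-Glo was added, plates sat 10 min at room temperature, then ATP-coupled luminescence was imaged as the viability read-out.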

Assay [4] relates to HEK293. Described as above. The note with it: Five cell lines viability, CellTiter-Glo ATP luminescence, 48-72 h; max response: active compounds read low. In outline: as §2
Assay [5] relates to HaCat. The description is as above. The note with it: Five cell lines viability, CellTiter-Glo ATP luminescence, 48-72 h; max response: active compounds read low. The gist of the method: as §2
The test system of assay [6] is KB-3-1. The description is as above. The note with it: Five cell lines viability, CellTiter-Glo ATP luminescence, 48-72 h; max response: active compounds read low. In outline: as §2
The test system of assay [7] is NIH3T3. The assay is described as above. To be noted: Five cell lines viability, CellTiter-Glo ATP luminescence, 48-72 h; max response: active compounds read low. In outline:
as §2

The subject of assay [8] is C33A. Description: Primary qHTS to identify gynecologic anti-cancer compounds using libraries of approved drugs and bioactive compounds (AID 1345084). Note: nearly all actives have a fitted effect of over 55% in size. Note: potency is the fitted concentration of half-maximal effect. To be noted: Gynecologic cancer cell panel viability, ATPlite luminescence, 48 h; series mostly up to 57.5 µM. In outline: (§3)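 Cells, 1,000 per well, were allowed to settle for 16 h at 37 C before compound addition. Five concentrations were tested for 48 h, and viability was read by ATPlite luminescence after 15 min at room temperature.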

Assay [9] deals with CAOV3. The description is as above. The note with it: Gynecologic cancer cell panel viability, ATPlite luminescence, 48 h; series mostly up to 57.5 µM. The gist of the method:
as §3

Assay [10] concerns Es-2. The description is as above. The note with it: Gynecologic cancer cell panel viability, ATPlite luminescence, 48 h; series mostly up to 57.5 µM. The gist of the method: as §3
For assay [11], the system named is HACAT. Kind of assay: qHTS assay to identify novel small-molecules to repurpose for Merkel cell carcinoma treatment (AID 1296009). Note: nearly all actives have a fitted effect of over 60% in size. The note with it: MCC and control cell lines, CellTiter-Glo viability, 72 h; at 44.8 µM (top of the series) unless noted. In outline: (§4)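 Viability readout: ATP luminescence (CellTiter-Glo) after 72 hr drug exposure at 37 degree celsius. Dose-response format was 8 points for NPC and 11 points for MIPE; data normalized to in-plate controls.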

For assay [12], the system named is HEK293T. The description is as above. To be noted: MCC and control cell lines, CellTiter-Glo viability, 72 h; at 44.8 µM (top of the series) unless noted. In outline:
as §4

Assay [13] has as its system MCC-13. Described as above. The note with it: MCC and control cell lines, CellTiter-Glo viability, 72 h; series mostly up to 46 µM. In outline: as §4
For assay [14], the system named is MCC-26. The assay is described as above. To be noted: MCC and control cell lines, CellTiter-Glo viability, 72 h; series mostly up to 46 µM. The gist of the method: as §4
Assay [15] deals with MKL-1. The description is as above. To be noted: MCC and control cell lines, CellTiter-Glo viability, 72 h; series mostly up to 46 µM. The gist of the method:
as §4

The test system of assay [16] is MKL-2. The assay is described as above. The note with it: MCC and control cell lines, CellTiter-Glo viability, 72 h; series mostly up to 46 µM. In outline:
as §4

Assay [17] concerns UISO. Described as above. The note with it: MCC and control cell lines, CellTiter-Glo viability, 72 h; series mostly up to 46 µM. The gist of the method: as §4
In assay [18] the test system is WaGa. Described as above. To be noted: MCC and control cell lines, CellTiter-Glo viability, 72 h; series mostly up to 46 µM. The gist of the method: as §4
In assay [19] the test system is CASKI. Description: Primary qHTS to identify gynecologic anti-cancer compounds using libraries of approved drugs and bioactive compounds (AID 1345084). Note: nearly all actives have a fitted effect of over 55% in size. Note: potency is the fitted concentration of half-maximal effect. The note with it: Gynecologic cancer cell panel viability, ATPlite luminescence, 48 h; series mostly up to 57.5 µM. In outline:
as §3

Assay [20] deals with NIH3T3. Kind of assay: qHTS assay to identify novel small-molecules to repurpose for Merkel cell carcinoma treatment (AID 1296009). Note: nearly all actives have a fitted effect of over 60% in size. To be noted: MCC and control cell lines, CellTiter-Glo viability, 72 h; at 44.8 µM (top of the series) unless noted. In outline: as §4

“And” between values parts separate entries of the source, which are not always exact repeats. Equal entries are not always repeated. Results filed as inconclusive are left out. A structure can be active in one record and inactive in another. Unmarked numbers belong to inactive results. The source made the active and inactive calls. Calls come from the whole dose curve; as a rule, active = well fitted curve in the direction sought with a large enough effect; inconclusive = small, poorly fitted or top-dose-only effect, or another doubt; inactive = no such curve, though single readings can be large; an effect the other way counts as inactive or inconclusive.

Regarding `Cc1cc(N)c2ccccc2[n+]1CCCCCCCCCC[n+]1c(C)cc(N)c2ccccc21`, the Potency is 0.1 µM (active) in [1]; 0.102 µM (active) in assay [2]; 14.6 µM (active) in assay [3]; 1.3 µM (active) in [4]; 9.2 µM (active) in assay [6]; 14.1 µM (active) in [9]. Moreover, the max response in assay [5] was -1.45%; in assay [6], -23.8%; in assay [7] it was -20.7%. For the same compound, the Potency entry in assay [8] and in assay [10] was “inactive” throughout.

Regarding `CCOc1ccc2ccccc2c1C(=O)N[C@@H]1C(=O)N2[C@@H]1SC(C)(C)[C@@H]2C(=O)O`, the Potency result in assay [1], in [13], in [14], in [15], in assay [16] and in assay [17] was “inactive” in each case. For the same compound, the Potency entry in assay [18], in [8], in assay [9], in assay [19] and in assay [10] was “inactive” throughout. In addition, the compound was called inactive in [3], in assay [4], in assay [5], in assay [11] and in assay [12]. Moreover, the max response is 0.937% in [4]; 4.96% in assay [5]; -11.5% and -0.445% in assay [6]; -3.18% and 1.59% in [7].

For `O=C(Oc1ccccc1C(=O)O)c1ccccc1O`, the Potency entry in assay [1], in assay [2], in assay [13], in assay [14], in assay [15] and in [16] was “inactive” in each case. Further, the Potency result in [17], in [18], in [8], in [9], in assay [19] and in [10] was “inactive” each time. Further, the max response in assay [3] was 4.21%; in assay [6], -14.6%. The outcome in [4], in [5], in assay [7], in [11], in assay [12] and in [20] was inactive.

For the compound `COc1ccc2[nH]c(S(=O)Cc3ncc(C)c(OC)c3C)nc2n1` (stereo not drawn), the figures for the Potency in assay [1] and in assay [2] were 7.94 µM (active) and 9.53 µM (active), respectively. The outcome in [3], in [4], in assay [5], in assay [6], in assay [7] and in [11] was inactive. In addition, the call in assay [12] and in [20] was inactive. For the same compound, the max response was -5.32% in assay [5], 2.51% in assay [6] and 3.86% in [7]. The Potency entry in [13], in assay [14], in assay [15], in assay [16], in assay [17] and in assay [8] was “inactive” in each case. Further, the Potency result in assay [9], in assay [19] and in [10] was “inactive” in each case.

Turning to `CCOc1nc2cccc(C(=O)O)c2n1Cc1ccc(-c2ccccc2-c2nn[nH]n2)cc1`, the max response was -0.772% in assay [3]; -7.13% and 4.6% in [4]; -22.9% and -2.42% in [5]; -0.374% and 6.58% in assay [6]; 4.21% in assay [7]. Moreover, the outcome in [3], in [7] and in assay [20] was inactive. Also, the Potency result in assay [13], in [14], in assay [15], in assay [16], in assay [17] and in assay [18] was “inactive” throughout. Also, the Potency result in assay [8], in assay [19] and in assay [10] was “inactive” each time.

On to `CC(C(O)c1ccc(O)cc1)N1CCC(Cc2ccccc2)CC1` (stereo not drawn), for which the Potency in assay [1] is 8.91 µM (active); in assay [2] it was 4.26 µM (active). Besides, the max response in assay [3] was -1.07%; in [5], -22.6%; in assay [6], -5.14%; in [7] it was -2.06% and 3.27%. Besides, the result in assay [3], in assay [5] and in assay [6] was inactive. The outcome in assay [11] was “inactive [at 17.4 µM]”. Also, the Potency entry in assay [13], in [15], in assay [16], in assay [17], in assay [18] and in assay [8] was “inactive” throughout. For the same compound, the Potency entry in assay [9], in assay [19] and in assay [10] was “inactive” throughout.

Consider `CCCCOc1cc(C(=O)OCCN(CC)CC)ccc1N`, for which the Potency entry in assay [1], in assay [2], in assay [13], in assay [14], in assay [15] and in assay [16] was “inactive” in each case. Also, the Potency entry in assay [17], in assay [18], in assay [8], in [9], in assay [19] and in assay [10] was “inactive” throughout. For the same compound, the max response in assay [3] was -0.166%; in assay [4], -17.2% and -4.15%; in assay [5] it was 1.81%. In addition, the result in assay [3], in assay [5], in [7], in [11] and in assay [20] was inactive.

`CNC(=O)Oc1ccc2c(c1)[C@]1(C)CCN(C)[C@@H]1N2C`: the Potency in assay [1] is 1.58 µM (active); in assay [2], 1.51 µM (active). Besides, the compound was called inactive in [3], in assay [4], in assay [5], in assay [6], in assay [7] and in assay [11]. The compound was classed as inactive in assay [12] and in assay [20]. Further, the max response in assay [5] was -0.257%; in [6] it was -5.47%; in [7], -4.44%. The Potency entry in assay [13], in [15], in assay [16], in [17], in assay [18] and in [8] was “inactive” throughout. The Potency entry in assay [9], in assay [19] and in assay [10] was “inactive” in each case.

Regarding `O=c1[nH]cnc2c1ncn2[C@@H]1O[C@H](CO)[C@@H](O)[C@H]1O`, the max response in [3] is -10.1% and -4.73%; in [4], 3.98%; in assay [6], 7.98%; in assay [7], 0.16%. Besides, the compound was called inactive in assay [4], in [5], in assay [6], in assay [7], in assay [11] and in assay [12]. The compound was classed as inactive in assay [20]. Further, the Potency result in assay [13], in assay [14], in assay [15], in [16], in assay [17] and in assay [18] was “inactive” each time. Further, the Potency entry in assay [8], in [9], in assay [19] and in assay [10] was “inactive” throughout.

Take `O=C(CCCN1CCN(c2ccccn2)CC1)c1ccc(F)cc1`: the Potency result in [1], in assay [2], in assay [13], in assay [14], in assay [15] and in assay [16] was “inactive” throughout. The Potency entry in [18], in assay [8], in [19] and in assay [10] was “inactive” in each case. Besides, the max response in assay [3] was -29%; in assay [4] it was -14.9%; in assay [5], -5.51% and 4.13%; in assay [6], 7.83% and 2.47%; in assay [7], -7% and 0.386%. Further, the outcome in assay [3] was inactive.
